# Source: PubChem BioAssay (NCI)
# The panel holds about 83,000 compounds, 20% with a hit somewhere; the sample as a whole holds those more often.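 Note: values are percent growth. 100 is the growth of untreated cells, values between 100 and 0 indicate rising inhibition; between -100 and 0 indicates cell death.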 Unmarked numbers belong to inactive results. Active and inactive are the calls of the source. How the source made its calls: active means growth percent below 10; inactive means the rest.
# Tests used:
# Test in all cases: NCI-60 one-dose screen, 48 h (100 = growth as untreated, 0 = no growth, -100 = all killed)
# [1] = system: SR leukemia; conditions: 10 µM unless noted
# [2] = system: RPMI-8226 leukemia; conditions: 10 µM unless noted
# [3] = system: OVCAR-8 ovarian; conditions: 10 µM unless noted
# [4] = system: OVCAR-5 ovarian; conditions: 10 µM unless noted
# [5] = system: OVCAR-4 ovarian; conditions: 10 µM unless noted
# [6] = system: SK-OV-3 ovarian; conditions: 10 µM unless noted
# [7] = system: IGROV1 ovarian; conditions: 10 µM unless noted
# [8] = system: OVCAR-3 ovarian; conditions: 10 µM unless noted
# [9] = system: NCI/ADR-RES ovarian; conditions: 10 µM unless noted
# [10] = system: T-47D breast; conditions: 10 µM unless noted
# [11] = system: BT-549 breast; conditions: 10 µM unless noted
# [12] = system: MDA-MB-435 melanoma; conditions: 10 µM unless noted
# [13] = system: SW-620 colon; conditions: 10 µM unless noted
# [14] = system: MCF7 breast; conditions: 10 µM unless noted
# [15] = system: HCT-116 colon; conditions: 10 µM unless noted
# [16] = system: HCC-2998 colon; conditions: 10 µM
# [17] = system: KM12 colon; conditions: 10 µM unless noted
SMILES,growth [1],growth [2],growth [3],growth [4],growth [5],growth [6],growth [7],growth [8],growth [9],growth [10],growth [11],growth [12],growth [13],growth [14],growth [15],growth [16],growth [17]
O=C(O)c1ccc(Nc2ncc3c(n2)-c2ccc(Cl)cc2C(c2c(F)cccc2F)=NC3)cc1,24.2%,47.7%,43%,59.3%,79.6%,59.7%,41.8%,64.5%,55.4%,47.5%,57.1%,70.7%,35.4%,49.3%,43.6%,78.5%,28.3%
CCOc1cc2ncc(C#N)c(Nc3ccc(OCc4ccccn4)c(Cl)c3)c2cc1NC(=O)/C=C/CN(C)C,-6.61% (active),-7.58% (active),-7.74% (active),9.55% (active),-73.6% (active),-10.6% (active),-62.5% (active),47.5%,-10.8% (active),15.9%,39.4%,-87.7% (active),-63.9% (active),-6.35% (active),-81.2% (active),50.8%,-60% (active)
NC1=Nc2cc(OCCCN3Cc4ccccc4C3)c(OCC3CC3)cc2C12CCCC2,-5.81% (active),33.8%,72%,83.5%,61.3%,70.1%,71.7%,75.7%,79%,2.41% (active),68.6%,38.1%,76.3%,47.5%,32.9%,1.52% (active),69.6%
CC(=O)c1c(C)c2cnc(Nc3ccc(N4CCNCC4)cn3)nc2n(C2CCCC2)c1=O,-18.7% (active),28.2%,52.3%,37.8%,62%,36.5%,27.2%,74.6%,72.4%,55.7%,50.5%,45.5%,27.3%,27.4%,10.6%,57.3%,11.3%
C=CC(=O)Nc1cc(Nc2nccc(-c3cn(C)c4ccccc34)n2)c(OC)cc1N(C)CCN(C)C,-24% (active),-22% (active),-25.4% (active),-56.5% (active),-13.5% (active),15.4%,-48.8% (active),-55.3% (active),-38.8% (active),-60.8% (active),-39.7% (active),-93.9% (active),-63.7% (active),-61.3% (active),-79.8% (active),-86.4% (active),-47.7% (active)
COc1cccc(NC(=O)Nc2ccc(Nc3ncnc4sc5c(c34)CCN(C(=O)CCl)C5)cc2)c1,77.8%,93.3%,84.4%,103%,126%,93.8%,82.6%,104%,102%,86.6%,99.1%,109%,102%,87.3%,93.5%,115%,98.1%
NC(=O)Nc1cc(-c2cccc(F)c2)sc1C(=O)N[C@H]1CCCNC1,-6.47% (active),6.16% (active),-15.2% (active),2.28% (active),25.5%,-46.4% (active),-50.5% (active),-1.15% (active),10%,15.1%,-60.9% (active),-25.8% (active),-7.1% (active),14.3%,-9.03% (active),-34.6% (active),1.83% (active)
C1=C\COCc2cc(ccc2OCCN2CCCC2)Nc2nccc(n2)-c2cccc(c2)COC/1,-8.75% (active),-32% (active),6.66% (active),-6.58% (active),-4.87% (active),-27.6% (active),-18.7% (active),2.03% (active),0.945% (active),-23.5% (active),21.9%,-54.6% (active),3.2% (active),-25.1% (active),1.18% (active),-16.4% (active),-9.97% (active)
CCN1CCN(Cc2ccc(Cc3ncc(F)c(-c4cc(F)c5nc(C)n(C(C)C)c5c4)n3)nc2)CC1,-12.4% (active),44.8%,68.3%,46.5%,69.5%,22.4%,37.3%,63.2%,72.3%,65.2%,61%,45.9%,-5.5% (active),25.1%,5.58% (active),54.7%,28%
C/C(=C(/c1ccc(Cl)cc1)c1ccc(OCCN2CCCCC2)cc1)c1ccccc1,11.2%,69.6%,78.8%,81.6%,77.1%,86%,68.5%,98.6%,89.8%,46.7%,81.3%,90.9%,60.1%,43.6%,54.2%,98%,29.9%
C[C@@]1(C(=O)Nc2ccc(F)nc2)CCCN1c1nc(Nc2cc(C3CC3)[nH]n2)c2cccn2n1,-0.827% (active),62.1%,38.6%,14.7%,0.224% (active),18.7%,1.38% (active),57.4%,32%,7.7% (active),27.3%,38.1%,16.4%,17.9%,7.82% (active),42.2%,-23.6% (active)
COc1cc(Nc2ncc(F)c(Nc3ccc4c(n3)NC(=O)C(C)(C)O4)n2)cc(OC)c1OC,38.5%,71.8%,67.3%,24.1%,73.8%,21.8%,-9.34% (active),63.4%,59.1%,39%,34.1%,51.2%,59.5%,41.5%,59.3%,100%,12.3%
Cc1ccc(NC(=O)c2ccc(CN3CCN(C)CC3)cc2)cc1Nc1nc(-c2cccnc2)cs1,-3.75% (active),13.2%,34.5%,98.7%,62.6%,75.3%,62.3%,79.6%,55.7%,-9.37% (active),41.2%,45.4%,42.1%,28.5%,18.1%,68.3%,51.7%
COc1cccc2cc(-c3nc(C4CCC(C(=O)O)CC4)n4ncnc(N)c34)[nH]c12 (centres undefined),7.63% (active),7.52% (active),1.18% (active),25.6%,-23.4% (active),-26% (active),-12.9% (active),12.3%,2.94% (active),-30.2% (active),-11.5% (active),-8.42% (active),14.4%,6.71% (active),26.3%,23.1%,18.4%
O=C(Nc1cn[nH]c1-c1nc2ccc(CN3CCOCC3)cc2[nH]1)NC1CC1,-11.9% (active),108%,28.7%,22.5%,78.5%,-5.97% (active),9.49% (active),11.7%,76.3%,36.7%,2.57% (active),35.9%,11.5%,10.4%,3.94% (active),41.8%,6.92% (active)
Cc1cc(C(=O)Nc2cc(Oc3ccc4nc(NC(=O)C5CC5)cn4n3)ccc2C)n(C)n1,29.5%,48.6%,30.2%,11.6%,49%,17.9%,12%,52.8%,60.2%,53.4%,30.1%,34.3%,15.2%,33.7%,6.14% (active),2.16% (active),12.2%
S=C(NCc1ccc2c(c1)OCO2)N1CCN(c2ncnc3c2oc2ccccc23)CC1,14.8%,21.3%,24.8%,62.1%,14.1%,35.6%,33.4%,30.9%,28.3%,1.12% (active),32.3%,19.3%,40.9%,18.7%,34.3%,57.4%,45.2%
